TDP1 cell noCPT: qHTS for Inhibitors of human tyrosyl-DNA phosphodiesterase 1 (TDP1): qHTS in cells in absence of CPT; DT40 Tdp1-/- hTDP1 cells, no CPT, ATP luminescence, 48 h; Potency, µM (top dose mostly 46.2 µM), without a hit: at the top dose activity change, negative = growth inhibition, actives largely listed as inhibitors; 420,000 tested, 15% active; further: potency means the concentration at half of the fitted maximal effect; nearly all actives have a fitted effect of over 55% in size
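Readout: luminescence from CellTiter-Glo after 30 min in the dark at RT. Cells: DT40 Tdp1-/- with stable hTDP1, 400/well. Exposure: compounds alone, ≥48 hr, 37 °C.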
TDP1 block: TDP1 (human) enzyme inhibition; recombinant TDP1, AlphaScreen DNA substrate cleavage; Potency, µM (titrated, usually from 130 µM), for inactives: at the highest dose activity change, negative = inhibition, most hits filed as inhibitors; Q9NUW8; 350,000 tested, 0.28% active; further: potency means the concentration at half of the fitted maximal effect; nearly all actives have a fitted effect of over 40% in size
Target sequence (Q9NUW8 whole entry, looked up): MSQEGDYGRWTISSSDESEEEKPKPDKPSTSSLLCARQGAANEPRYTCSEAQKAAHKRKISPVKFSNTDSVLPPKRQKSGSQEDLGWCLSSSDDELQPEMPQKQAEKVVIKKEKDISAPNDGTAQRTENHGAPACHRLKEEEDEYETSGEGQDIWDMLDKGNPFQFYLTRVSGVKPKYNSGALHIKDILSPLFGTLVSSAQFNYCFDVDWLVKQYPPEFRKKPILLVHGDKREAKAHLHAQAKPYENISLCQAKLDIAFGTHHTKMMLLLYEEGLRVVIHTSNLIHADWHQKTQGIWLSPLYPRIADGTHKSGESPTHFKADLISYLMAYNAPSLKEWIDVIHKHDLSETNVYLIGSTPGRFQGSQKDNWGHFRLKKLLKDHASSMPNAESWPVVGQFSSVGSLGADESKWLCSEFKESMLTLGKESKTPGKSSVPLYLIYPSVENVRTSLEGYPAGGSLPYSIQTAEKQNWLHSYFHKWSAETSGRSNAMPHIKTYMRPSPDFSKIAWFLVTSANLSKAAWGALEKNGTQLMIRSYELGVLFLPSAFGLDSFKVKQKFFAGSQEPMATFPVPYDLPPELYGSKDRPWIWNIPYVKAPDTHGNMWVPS
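Steps: enzyme plus compound, 15 min RT; add biotin/phosphotyrosine-FITC oligonucleotide (15 nM final), react 5 min; add donor/acceptor beads (10 ug/ml final), 10 min; read AlphaScreen. Tdp1 at 1 nM final.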
DT40 TDP1 CPT: DT40-hTDP1 cell growth loss with CPT. Potency, µM (titrated, usually from 46.2 µM), for inactives: at the highest dose activity change, negative = growth inhibition, hits mostly inhibitors. AID 686979. chicken DT40 Tdp1-/-;hTDP1 cells + 20 nM CPT, ATP luminescence, 48 h. 420,000 tested, 12% active; further: potency means the concentration at half of the fitted maximal effect; nearly all actives have a fitted effect of over 55% in size
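Chicken DT40 Tdp1-/- cells complemented with human TDP1, 400 cells/well, exposed to compounds plus 20 nM camptothecin for at least 48 h at 37 C; viability read as ATP content by CellTiter-Glo luminescence.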
Giardia killer: Giardia lamblia killing. Giardia lamblia trophozoite viability. activity change, % at 7.66 µM, hits read low. 340,000 tested, 0.15% active; in the data active means activity change below about -80%; inconclusive means between about -30% and that limit;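 further: parasites exposed to compound for two days anaerobically before the ATP read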
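Each well holds 100 Giardia trophozoites and compound. After two days (48 hrs) at 37 deg C in anaerobic conditions, ATP is quantified by luminescence.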
IL1B secr inh: inhibitors of inflammasome signaling (IL-1 beta secretion) | THP-1 LPS/ATP IL-1B secretion, AlphaLISA, 16 h; active compounds read low | activity change, % at 57.5 µM | 360,000 tested, 4.7% active; in the data active means activity change below about -50%; inconclusive means mostly about -30% to -49%
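THP-1 cells pretreated 1 hr with compounds (up to 57.5 uM final), then stimulated with LPS (250 ng/mL final) plus ATP (1.25 mM final); secreted IL-1B measured by AlphaLISA after 16 hr, decreased signal indicating inhibition.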
ELG1 DNA repair: blocks ELG1-dependent DNA repair in HEK293T cells; HEK293T ELG1-luciferase reporter, luminescence, 16 h; DNA damage induced by 5-fluorouridine; AID 504467; Potency, µM (top dose mostly 46.1 µM), inactives show at the top dose activity change, negative = inhibition, actives largely listed as inhibitors; 330,000 tested, 2.3% active; further: potency means the concentration at half of the fitted maximal effect; nearly all actives have a fitted effect of over 55% in size
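Reporter activity after DNA damage by 5-fluorouridine is monitored. Compound-treated cells incubate 16 hr at 37 °C, then ONE-Glo is added for 30 min before luminescence reading.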
Starred values were filed as active, the others as inactive; ? = inconclusive; . = not tested or not shown; [ ] = another dose, or the depositor's remark. Shown are actives, neighbours in structure and some others; about 19% of the full set was active somewhere. Unless noted, the call rests on the fitted dose curve; in most records, active means well fitted curve in the direction sought with a large enough effect; inconclusive means small, poorly fitted or top-dose-only effect, or another doubt; inactive means no such curve, though single readings can be large; an effect the other way counts as inactive or inconclusive. On the % scale 0 is the no-effect control and ±100 the full control effect.

SMILES	TDP1 cell noCPT	TDP1 block	DT40 TDP1 CPT	Giardia killer	IL1B secr inh	ELG1 DNA repair
Cc1c(C2(O)CCCCC2)[nH]c2cc(C(F)(F)F)ccc12	16µM*	1%	21µM*	10	-65*	-7%
Clc1ccccc1NN=Cc1ccccn1	-28%	.	-6%	.	0	.
O=C1Nc2c(ccc(Cl)c2Cl)C(=O)C1(F)c1ccccc1 (stereo not given)	-29%	7%	-16%	-6	-99*	?
CCC(=O)N1CCN(c2ccc(Cl)cc2NC(=O)c2cccc([N+](=O)[O-])c2)CC1	?	0%	?	-11	30	0%
CCOc1ccc(NC(=O)c2ccc(N3CC4CC(C3)c3cccc(=O)n3C4)c(NC(=O)c3ccncc3)c2)cc1 (stereo not given)	-6%	5%	-20%	14	-10	?
COc1ccc(O)c(-c2cc(-c3cccs3)[nH]n2)c1	?	11%	15µM*	-7	0	?
CN(C)S(=O)(=O)c1cccc(NC(=O)COC(=O)c2cn(-c3ccccc3)nc2-c2ccccc2)c1	21µM*	0%	?	-7	-21	?
Nc1ccc(N)c([N+](=O)[O-])c1	?	19%	?	.	.	.
CC(=O)c1cccc(-c2ccnc3c2CC(C(=O)Nc2ccc4c(c2)OCO4)O3)c1 (stereo not given)	2.3µM*	.	4.1µM*	.	-11	.
O=C(CC1N=C2c3ccccc3N=C(SCC(=O)Nc3ccc(F)cc3)N2C1=O)NCc1ccc2c(c1)OCO2 (stereo not given)	-20%	-2%	?	.	.	.
Cc1ccc(C23CC4CC(CC(CN)(C4)C2)C3)cc1	10µM*	-3%	6.5µM*	22	-95*	?
CCc1ccccc1N(C)S(=O)(=O)c1ccc(-c2cc(C)no2)s1	1.3µM*	0%	2.1µM*	19	25	-5%
COc1ccc(NC(=O)CN(C)S(=O)(=O)c2ccc3[nH]c4c(c3c2)CCCC4)cc1OC	16µM*	2%	?	.	.	.
O=c1[nH]c(-c2cccnc2)nc2sc(-c3ccccc3)cc12	0.52µM*	8%	0.52µM*	-1	16	?
O=S(=O)(c1ccsc1)N1CCN(c2nc(-c3cccs3)nc3ccccc23)CC1	.	-5%	.	.	.	.
Cc1ccc(OCc2ccc(C(=O)O)o2)c([N+](=O)[O-])c1	-15%	3%	-15%	-15	15	?
Cc1cc(=O)[nH]c2c(C)c(N)ccc12	-6%	1%	-2%	1	-1	-2%
CCC(=O)N1CCC1(C)C(=O)Nc1cccc(OC)c1OC (stereo not given)	-9%	.	-1%	.	-4	.
Cn1c(=O)c(=O)n(C)c2cc(N3CCCC3)c(NC(=O)c3ccccc3F)cc21	-24%	-8%	-2%	.	.	.
Cc1ccc(SCC(=O)Nc2nnc(-c3ccco3)o2)cc1	29µM*	.	-6%	7	13	0%
Cc1ccccc1C(=O)NC(C)c1nnc2n1CCN(Cc1ccccc1F)CC2 (stereo not given)	-12%	.	-7%	.	.	.
CC1(C)N=C(N)N=C(N)N1c1cccc(CC(=O)Nc2ccccc2)c1	2.6µM*	.	9.2µM*	.	-11	.
COc1ccc(NC(=O)COC(=O)c2cc(OC)c(OC)c(OC)c2)c([N+](=O)[O-])c1	20%	-4%	-10%	2	14	-8%
O=C(c1cccs1)N1CCC(c2ccccc2)C1 (stereo not given)	-20%	5%	-6%	5	0	?
CCO[C@H]1OC(C(=O)O)=C[C@@H](c2cn(C(C)=O)c3ccccc23)[C@@H]1CCCO	1%	.	-1%	?	20	.
SMILES	TDP1 cell noCPT	TDP1 block	DT40 TDP1 CPT	Giardia killer	IL1B secr inh	ELG1 DNA repair
CCNc1ncc2nc(CCc3ccccc3)c(=O)n(Cc3ccc(F)cc3)c2n1	1%	.	-10%	.	.	.
Nc1ccc2nc(CCCCc3nc4ccccc4[nH]3)[nH]c2c1	20%	8%	-1%	-14	14	-6%
Cc1ccc(NS(=O)(=O)c2cc(C(=O)N(C)C3CCN(C)CC3)ccc2Cl)cc1Cl	?	2%	-4%	-1	-20	0%
C/C(=N\NC(=O)c1nnn(-c2nonc2N)c1CN1CCCCC1)c1ccccc1O	13µM*	7%	10µM*	-3	95	18µM*
CCOC(=O)c1cnc2c(ccc3ccccc32)c1Nc1cccc(OC)c1	26µM*	0%[12.3 µM]	?	.	.	.
Cc1ccc(C(=O)c2cnc3ccccc3c2-c2ccccc2)cc1	23µM*	4%	?	-7	-10	?
O=S(=O)(c1ccc(-c2csc(=Nc3ccc(F)cc3)n2CCCCCCO)cc1)N1CCCC1	2.6µM*	10%	2.9µM*	.	.	.
CC(C)(C)C1C/C(=C/c2ccccn2)C(=O)/C(=C/c2ccccn2)C1 (stereo not given)	0.52µM*	4%	0.92µM*	?	-93*	?
COc1cccc(N(CC(=O)NCCSc2ccccn2)S(=O)(=O)c2ccccc2)c1	?	3%[0.0935 µM]	-20%	14	-59*	?
N#CC1(NC(=O)CSc2nnc(C3CC3)n2N)CCCCC1	-2%	.	-2%	.	21	.
Cc1ccc(O)c(C(CC(=O)NC2CCCCC2)c2ccccc2)c1 (stereo not given)	23µM*	1%	-67%	-2	?	-2%
CCCCNC(=S)Nc1ccc(F)cc1	-12%	6%	10%	20	5	?
COc1ccc(Cn2c(C)ccc2C)cc1	-10%	5%	-2%	29	?	-17%
CCCSc1nnc(-c2cnn(-c3ccccc3)c2-n2cccc2)n1C	15µM*	4%	18µM*	-19	-8	6%
O=C(COC(=O)C1C2CC3OC(=O)C1C3C2)Nc1ccc(Br)cc1 (stereo not given)	-5%	2%[0.0935 µM]	-4%	-1	14	-1%
CN(C)C(=O)CSc1nc2ccccc2n1Cc1ccccc1	?	7%	?	-15	10	12%
